# How the values were obtained:
# Type in all cases: functional
# [1] = test system: Plasmodium falciparum; test: GSK_TCMDC: Inhibition of Plasmodium falciparum 3D7 in whole red blood cells, using parasite LDH activity as an index of growth. Test compounds present at 2uM
# [2] = test system: Plasmodium falciparum; test: GSK_TCMDC: Inhibition of Plasmodium falciparum Dd2 in whole red blood cells, using parasite LDH activity as an index of growth. Test compounds present at 2uM
# [3] = test system: HepG2; test: GSK_TCMDC: Percent inhibition of human HepG2 cell line. Test compounds present at 10uM.
SMILES,Inhibition [1] [%],Inhibition [2] [%],Inhibition [3] [%]
CN(C)c1ccc(C=Cc2nc(=O)c3ccccc3o2)cc1,96,97,6
CCOc1cc(CC)ccc1C1CCN(CCCCNC(=O)c2ccc(NC(=O)c3ccc(C#N)cc3)cc2)CC1,91,50,55
O=C(CCCCCNC(=O)c1ccc(O)c(-c2ccc(Cl)c(Cl)c2)c1)NCc1cccc(C(F)(F)F)c1,92,10,2
Cc1cccc2nc(-c3cccc(-c4cccc(CNCCc5cccn5C)c4)c3)[nH]c12.O=C(O)C(F)(F)F,91,49,4
CN(Cc1c(Cl)cnn1C)S(=O)(=O)c1ccc2ccccc2c1,94,36,7
CC(C)[C@H](NC(=O)c1ccc(O)c(-c2ccc(Cl)c(Cl)c2)c1)C(=O)NCCN1CCCC1,98,83,4
COc1cc(Nc2ncc3c(C)nc(-c4cc5ccccc5[nH]4)n3n2)cc(OC)c1OC,91,65,19
COc1cccc(NC(=O)N2CCOC(CCN3CCC4(CCc5ccccc54)CC3)(c3ccc(Cl)c(Cl)c3)C2)c1 (stereo not given),94,72,97
CCC(CC)CN1C(=O)C(c2ccccc2)(c2ccccc2)N=C1N.O=CO,97,81,14
Cc1cccc2nc(-c3cccc(-c4ccc(NC(=O)C5CCCO5)cc4)c3)[nH]c12 (stereo not given),91,13,10
